Screens as filed in PubChem.
TGFb inhibitor – TGF-b pathway inhibition; HepG2 CAGA-GFP TGF-b/SMAD3 reporter, GFP fluorescence, 18 h; TGF-beta stimulated, 500 pg/mL final; Potency, µM (doses to about 46.1 µM), for the others: at the top dose activity, negative = inhibition, usual class: inhibitors; 410,000 tested, 1.2% active; AID 588855; note: potency is the fitted concentration of half-maximal effect; % is set by controls: 0 for no effect and ±100 for the full control effect; nearly all actives have a fitted effect of over 65% in size
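HEPG2 CAGA-GFP reporter cells (1000/well, DMEM with 1% FBS) received compounds, then recombinant TGF-beta at 500 pg/mL final for 18 hours at 37 degrees C. Per-cell GFP summed per well was normalised to unstimulated and stimulated DMSO controls before curve fitting.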
IL-1B inflam inh – inflammasome signaling inhibition, IL-1 beta readout. THP-1 LPS/ATP IL-1B secretion, AlphaLISA, 16 h; hits give low values. activity change, % at 57.5 µM. 360,000 tested, 4.7% active; in the data active = activity change below about -50%; inconclusive = mostly about -30% to -49%; note: % is set by controls: 0 for no effect and ±100 for the full control effect
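THP-1 cells pretreated 1 hr with compounds (up to 57.5 uM final), then stimulated with LPS (250 ng/mL final) plus ATP (1.25 mM final); secreted IL-1B measured by AlphaLISA after 16 hr, decreased signal indicating inhibition.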
DT40 TDP1 CPT – growth inhibition of DT40 Tdp1-/-;hTDP1 cells with camptothecin (screen for TDP1 inhibitors). chicken DT40 Tdp1-/-;hTDP1 cells + 20 nM CPT, ATP luminescence, 48 h. Potency, µM (top dose mostly 46.2 µM), without a hit: at the highest dose activity change, negative = growth inhibition, usual class: inhibitors. 420,000 tested, 12% active; note: potency is the fitted concentration of half-maximal effect; % is set by controls: 0 for no effect and ±100 for the full control effect; nearly all actives have a fitted effect of over 55% in size
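Chicken DT40 Tdp1-/- cells complemented with human TDP1, 400 cells/well, exposed to compounds plus 20 nM camptothecin for at least 48 h at 37 C; viability read as ATP content by CellTiter-Glo luminescence.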
HepG2 viability – counter-screen for TGF-b inhibitors: cytotoxicity in HepG2 cells | 410,000 tested, 0.76% active | HepG2 CAGA-GFP viability, ATP luminescence, 18 h | Potency, µM (highest dose often 46.1 µM), for the others: at the highest dose activity change, negative = cytotoxicity, actives largely listed as cytotoxic; note: potency is the fitted concentration of half-maximal effect
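CellTiter-Glo luminescence gave cytotoxicity after 18 hours at 37 degrees C. The cells were HepG2 CAGA-GFP in 1% FBS DMEM, stimulated with 500 pg/mL TGF-beta after compound addition. %Activity was normalised to no-cell wells (complete cell-killing) and DMSO (no toxicity), and curves were fitted and classified.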
TDP1 cell noCPT – qHTS for Inhibitors of human tyrosyl-DNA phosphodiesterase 1 (TDP1): qHTS in cells in absence of CPT. DT40 Tdp1-/- hTDP1 cells, no CPT, ATP luminescence, 48 h. Potency, µM (series often up to 46.2 µM), without a hit: top-dose activity change, negative = growth inhibition, usual class: inhibitors. 420,000 tested, 15% active. AID 686978, 2013; note: potency is the fitted concentration of half-maximal effect; % is set by controls: 0 for no effect and ±100 for the full control effect; nearly all actives have a fitted effect of over 55% in size
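Compound effects on proliferation are scored in DT40 Tdp1-/-;hTDP1 cells in the absence of CPT. ATP levels (CellTiter-Glo luminescence) are recorded after a ≥48 hr, 37 °C incubation.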
S-ASM inh – human S-ASM enzyme inhibition; Potency, µM (series often up to 57.5 µM), inactives show top-dose activity change, negative = inhibition, hits mostly inhibitors; 340,000 tested, 0.006% active; placental ASM, HMU-PC fluorogenic substrate, 60 min; note: potency is the fitted concentration of half-maximal effect
Target sequence (P17405 47-631 limits assumed): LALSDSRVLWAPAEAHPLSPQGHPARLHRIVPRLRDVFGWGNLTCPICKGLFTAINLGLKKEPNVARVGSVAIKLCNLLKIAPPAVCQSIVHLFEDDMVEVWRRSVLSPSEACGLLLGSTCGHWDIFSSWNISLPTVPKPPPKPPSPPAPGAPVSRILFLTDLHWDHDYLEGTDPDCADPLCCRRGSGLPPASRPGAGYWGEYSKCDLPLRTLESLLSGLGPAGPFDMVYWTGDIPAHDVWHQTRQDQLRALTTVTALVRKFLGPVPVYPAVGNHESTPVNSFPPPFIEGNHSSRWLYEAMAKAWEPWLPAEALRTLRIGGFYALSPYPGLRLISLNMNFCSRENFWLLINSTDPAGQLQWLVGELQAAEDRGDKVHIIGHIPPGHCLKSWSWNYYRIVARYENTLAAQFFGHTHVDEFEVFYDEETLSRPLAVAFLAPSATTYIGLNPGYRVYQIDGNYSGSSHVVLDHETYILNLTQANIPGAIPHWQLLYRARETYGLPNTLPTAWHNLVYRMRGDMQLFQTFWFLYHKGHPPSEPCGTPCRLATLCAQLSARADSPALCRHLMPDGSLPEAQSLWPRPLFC
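Steps: dispense placental human ASM, pin compound, wait 10 min at room temperature, add HMU-PC0 substrate at 9 uM final, incubate 60 min at 37 °C, add stop solution raising pH to 10, read fluorescence.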
* = called active by the depositor; i = inactive; ? = inconclusive; · = no result given. Compounds with a hit are over-represented: about 19% of the library has one in this group of screens. Unless noted, calls come from the whole dose curve; as a rule, active = well fitted curve in the direction sought with a large enough effect; inconclusive = small, poorly fitted or top-dose-only effect, or another doubt; inactive = no such curve, though single readings can be large; an effect the other way counts as inactive or inconclusive.

SMILES | TGFb inhibitor | IL-1B inflam inh | DT40 TDP1 CPT | HepG2 viability | TDP1 cell noCPT | S-ASM inh
COC(=O)C1CSC(c2ccc(Cl)cc2)N1C(=O)c1ccccc1 (stereo not drawn) | -9% | 53 | 21µM* | -23% | 18µM* | -2%
CC(=O)Nc1ccc(S(=O)(=O)NCCc2ccc3c(c2)OCCO3)cc1 | 0% | 17 | -11% | 16% | 1% | ·
CC(C)C[C@H]1CN([C@@H](Cc2ccc(O)cc2)CN2CCCC2CN2C(=S)NC[C@@H]2Cc2ccccc2)C(=S)N1CC1CCCCC1 (stereo partly drawn) | · | -29 | 16µM* | · | 15µM* | ·
CC(C)(C)NC(=O)C(C1CC1)n1c(=O)c(-c2cc3ccccc3[nH]2)nc2ccccc21 (stereo not drawn) | · | -14 | 18µM* | · | ? | ·
O=C(NCCN1C(=O)S/C(=C\c2ccc(Cl)cc2Cl)C1=O)C1=COCCO1 | -9% | ? | 15µM* | -45% | 12µM* | -11%
COc1ccc(CCNC(=O)c2cc(C(=O)c3cc(Cl)ccc3O)cn(CCc3ccc(OC)cc3)c2=O)cc1 | ? | -25 | 10µM* | 2% | 10µM* | -29%
Cc1ccc(C)c2c1sc(=NC(=O)CN1C(=O)CCC1=O)n2C | -4% | 2 | ? | 0% | 21µM* | 7%
NC(=O)c1ccc(N=Cc2c(O)ccc3ccccc23)cc1 | 9% | 28 | 0% | -14% | 3% | 5%
COc1ccc2c(c1)C=C(CN1CCC(CO)(CCc3ccccc3)CC1)CO2 | -24% | -60* | ? | -24% | ? | 1%
O=C(C[n+]1cc(-c2ccc(Cl)c(Cl)c2)n2c1CCC2)OCc1ccccc1 | 14% | i | -13% | -5% | -14% | -1%
CCN(C(=O)c1cc(S(=O)(=O)N2CCOCC2)cn1C)c1ccc(OC)cc1 | ? | · | -30% | -10% | -18% | ·
CCOC(=O)c1c(-c2ccc(C)o2)csc1NC(=O)CN1CCN(CC)CC1 | -12% | -18 | ? | -30% | 29µM* | -2%
COc1ccc(Cl)cc1NC(=O)CN(c1cccc(C)c1C)S(=O)(=O)c1ccccc1 | -2% | · | 23µM* | -17% | 23µM* | ·
C=C(C)CNC(=S)N/N=C(\C)c1ccc(Cl)s1 | -14% | 18 | ? | 0% | 16µM* | -5%
O=C(Cc1cccs1)N(Cc1ccco1)C1(C(=O)NC2CCCCC2)CCCCC1 | 0% | ? | 15µM* | 1% | 18µM* | 0%
CCCNC(=O)C1(C)CCCN(CC(=O)c2ccccc2OC)C1 (stereo not drawn) | -24% | 20 | 2% | -3% | 2% | ·
CC(C)c1ccc(C2(C)NC(=O)N(CC(=O)NC3CCCC(C)C3C)C2=O)cc1 (stereo not drawn) | ? | ? | ? | -32% | 21µM* | 1%
N#CCCN1CCCc2cc(N=Nc3ccc(C(F)(F)F)cc3)ccc21 | -9% | ? | ? | -38% | ? | ?
COc1ccc(CNc2cc(C)nc3ncnn23)c(OC)c1 | -21% | 2 | ? | -4% | 10µM* | 1%
COc1ccc(OC)c(NC(=O)CCN2CCN(CCO)CC2)c1 | 1% | 9 | 9% | -16% | 1% | 7%
OC(CNCc1ccco1)Cn1c2ccc(Br)cc2c2cc(Br)ccc21 (stereo not drawn) | ? | -59* | 15µM* | -90% | 18µM* | ?
CN(Cc1cccnc1)C(=O)c1cc(S(=O)(=O)Nc2ccccc2F)ccc1Cl | 2% | -5 | ? | -4% | -23% | -1%
O=C(CSc1nc2ccsc2c(=O)n1Cc1ccccc1F)NCc1ccccc1 | -9% | · | -23% | -1% | ? | ·
CCOC(=O)C1=C(CN2CCN(c3cccc(Cl)c3)CC2)NC(=O)NC1c1ccc(Cl)cc1 (stereo not drawn) | -1% | · | ? | -8% | 21µM* | ·
Cc1ccc(/C=C/c2onc(C)c2S(=O)(=O)N2CCC(C(=O)N(CCC(C)C)Cc3ccco3)CC2)cc1 | -1% | · | ? | -9% | 16µM* | ·
SMILES | TGFb inhibitor | IL-1B inflam inh | DT40 TDP1 CPT | HepG2 viability | TDP1 cell noCPT | S-ASM inh
Cc1ccc(-c2cc3nc(C)cc(N4CCN(C(=O)c5ccoc5)CC4)n3n2)cc1 | 10% | -20 | ? | 1% | 18µM* | ·
O=C(NCc1ccc2c(c1)CCN2C(=O)c1ccccc1)c1cc2ccccc2[nH]1 | 14% | · | ? | 0% | ? | ·
COc1cccc(NC(=O)CCc2nc(-c3cc(OC)c(OC)c(OC)c3)no2)c1 | 26% | · | 18µM* | -26% | 16µM* | ·
Cc1ccc(NC(=O)C(c2ccc(Cl)cc2)N2CCCCC2)cc1 (stereo not drawn) | -4% | -12 | 15µM* | -18% | 13µM* | -2%
Cc1ccc(N2CCN(C(=O)c3nn(C)c4c3CS(=O)(=O)c3ccccc3-4)CC2)c(C)c1 | ? | -21 | 18µM* | -40% | 21µM* | -8%
Cc1cc(Cl)ccc1Nc1nc(NCc2ccco2)nc2nccnc12 | 1% | · | ? | 14% | ? | ·
COc1ccccc1/C=C/c1cnccn1 | -14% | · | -5% | 5% | ? | ·
CCCCCCCCCCCC[n+]1ccc(/C=C/c2c[nH]c3ccccc23)c2ccccc21 | ? | · | 2.5µM* | -58% | 2.2µM* | ·
Cc1ccc(S(=O)(=O)N2CCN(c3ccccc3)CC2)s1 | -2% | -7 | 2% | -9% | -4% | -2%
Cc1cc(S(=O)(=O)Nc2cc3c(cc2Cl)n(C)c(=O)c(=O)n3C)ccc1F | 0% | · | -22% | -9% | ? | ·
OC(CNC1CCCC1)COc1ccc(Cl)cc1 (stereo not drawn) | -16% | ? | ? | 0% | ? | -3%
Cc1cccc(NC(=O)CCNC(=O)c2ccc(Br)cc2)c1C | 4% | 20 | 8% | -17% | -16% | -2%
COc1ccc(/C=C(/NC(=O)c2ccc([N+](=O)[O-])cc2)C(=O)NC(C)(C)C)cc1 | -6% | 14 | 1% | 0% | 3% | 0%
COc1cc(SC)ccc1C(=O)NNC(=O)c1cc(C)oc1C | 10% | -3 | ? | 7.9µM* | 15µM* | -1%
O=C(COc1ccc2ccccc2c1Br)Nc1cccnc1 | -3% | ? | 16µM* | -29% | ? | -1%
Cc1ccc(N2C(=O)c3ccccc3C2Nc2cccnc2)nc1 (stereo not drawn) | 6% | 12 | 15µM* | -8% | 26µM* | 3%
